Screens: PubChem BioAssay, several laboratories
ERa coact pot – enhances coactivator binding to human estrogen receptor alpha. P03372. TR-FRET ERalpha-LBD/SRC-Cy5 coactivator binding, 2 h; 100 = basal binding, no effect. coactivator binding (% of control), % at 25.6 µM. hit rate 1.3% among 86,000; in the data active = activity above about 200%;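 note: binding measured in presence of low estradiol as agonist stimulus; 0% = peptide alone without receptor and 100% = receptor with peptide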
DAT uptake mod – human DAT dopamine uptake with cocaine, either direction | Q01959 | LLC-PK1 hDAT cells, [14C]-dopamine uptake with cocaine IC80; actives deviate in either direction | AID 449768 | hit rate 1.3% among 110,000 | B-score at 10 µM;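 active = Z score or B-score, a plate-position-corrected score, falls beyond the plate's 99.7% confidence bounds, in either direction; inactive = both scores lie inside the 99.7% bounds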;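 note: scored against the spread of the other compound wells on the same plate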
ERb SRC1 inh – blocks coactivator binding to human estrogen receptor beta; Q92731; TR-FRET ER-beta LBD / SRC1-Cy5 peptide binding; receptor agonist-loaded with 1 µM estradiol; inhibition, % at 25.6 µM; hit rate 1.3% among 86,000; AID 633;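 active = compounds whose percent inhibition of the receptor-coactivator binding signal exceeds about 50% in the single-dose screen, limit read from the data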;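 note: 0% = receptor plus peptide wells without compound and 100% = peptide-only wells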
ERa coact inh – ER-alpha (human) coactivator binding inhibition; TR-FRET ER-alpha LBD / SRC-1 peptide, estradiol-bound; hit rate 1.7% among 86,000; inhibition, % at 25.6 µM; in the data active = inhibition above about 50%;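 note: 0% = receptor plus peptide control and 100% = peptide only without receptor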
MT1-MMP txn act – MT1-MMP promoter transcription activation; HT1080 MT1-MMP promoter luciferase reporter, luminescence, overnight; hits give high values; AID 750; hit rate 0.16% among 86,000; activation factor at 10 µM;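 active = activation factor of at least 2 for MT1-MMP transcription at 10 µM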
* = called active by the depositor; [ ] = another dose, or the depositor's remark. Hits are enriched below; roughly 3.8% of the tested compounds scored in any of these assays.

Screening Cc1cccc(-n2c(O)c(C=Nc3ccc4c(c3)OCO4)c3ccccc3c2=O)n1 returned ERa coact pot 49, DAT uptake mod -0.34, ERb SRC1 inh 26, ERa coact inh 71*[fluorescence artefact?] and MT1-MMP txn act 1.2.
Screening CCOc1ccc2[nH]c(=O)c(CN(Cc3nnnn3Cc3ccco3)C3CCCCC3)cc2c1 returned ERa coact pot 76, DAT uptake mod -0.25, ERb SRC1 inh 24, ERa coact inh 34 and MT1-MMP txn act 1.
COCCN1Cc2c(sc(C)c2C)N(C(=O)c2ccccc2)C1 was read as ERa coact pot 115, DAT uptake mod -0.97, ERb SRC1 inh 3, ERa coact inh -4 and MT1-MMP txn act 1.5.
For CCCC[C@@H]1CN=C(N)N1CC(C)(C)C the results were DAT uptake mod -0.95.
`COC(=O)N1CC=CC1(C)C(=O)NCC1CC1` (stereo not drawn) gave MT1-MMP txn act 1.1.
For N#CCCS(=O)(=O)c1nnnn1-c1ccccc1 the results were ERa coact pot 78, DAT uptake mod -1.2, ERb SRC1 inh 58*, ERa coact inh 61* and MT1-MMP txn act 1.1.
CCCCSc1nc2c(cnn2-c2ccc(F)cc2)c(=O)[nH]1 was read as ERa coact pot 209*[fluorescence artefact?], DAT uptake mod -0.0072, ERb SRC1 inh 32, ERa coact inh 28 and MT1-MMP txn act 1.
For COC(=O)c1ccc(C#CC(NP(=O)(c2ccccc2)c2ccccc2)c2ccccc2)cc1 (stereo not drawn) the results were MT1-MMP txn act 1.2.
`COC(=O)c1ccc(-c2ncc(-c3cccc4ccccc34)o2)cc1` gave ERa coact pot 161, DAT uptake mod 3*, ERb SRC1 inh 6, ERa coact inh 16 and MT1-MMP txn act 1.
For O=C(NCc1ccco1)c1ccc(Cn2c(=O)c3sccc3n(Cc3cccc(F)c3)c2=O)cc1 the results were ERa coact pot 142, DAT uptake mod -0.48, ERb SRC1 inh 25 and ERa coact inh 57*[fluorescence artefact?].
For O=C(COc1ccc2ccccc2c1)Nc1ccc(Cc2ccncc2)cc1 the results were DAT uptake mod -0.08.
For C[Si](C)(C)C#Cc1ccccc1NC(=S)Nc1ccccc1 the results were MT1-MMP txn act 1.1.
Screening CC(C)OC(=O)c1cccc(NC(=O)c2ccccc2)c1 returned ERa coact pot 94, DAT uptake mod 0.51, ERb SRC1 inh 3, ERa coact inh 6 and MT1-MMP txn act 2.1*.
Screening Cc1cc(NC(=O)CSc2nnc3c(C)cc4cc(C)c(C)cc4n23)no1 returned ERa coact pot 241*[fluorescence artefact?], DAT uptake mod -0.019, ERb SRC1 inh 37, ERa coact inh 74*[fluorescence artefact?] and MT1-MMP txn act 1.1.
For O=C(CCn1c(=O)oc2ccccc21)N1CCN(c2ccccc2Cl)CC1 the results were ERa coact pot 100, DAT uptake mod 3.4*, ERb SRC1 inh -28, ERa coact inh -22 and MT1-MMP txn act 0.9.
For Cc1nc2cc(-c3ccccc3)nn2c(C)c1CCC(=O)NCc1ccco1 the results were ERa coact pot 98, DAT uptake mod -1, ERb SRC1 inh 10 and ERa coact inh 80*[fluorescence artefact?].
For COc1cc(NS(=O)(=O)c2ccc(C)cc2)c2ncccc2c1 the results were ERa coact pot 100, DAT uptake mod -1.2, ERb SRC1 inh 2, ERa coact inh -7 and MT1-MMP txn act 0.8.
Screening CC(C)CN(C(=O)COC(=O)C1c2ccccc2Oc2ccccc21)C1CCS(=O)(=O)C1 (stereo not drawn) returned ERa coact pot 100, DAT uptake mod -0.54, ERb SRC1 inh -5, ERa coact inh -9 and MT1-MMP txn act 1.1.
`COc1ccc2c(c1)c(=O)oc1cc(OCC(=O)N3CCc4ccccc4C3)ccc12` gave ERa coact pot 237*[fluorescence artefact?], DAT uptake mod 1.8, ERb SRC1 inh 62*, ERa coact inh 71*[fluorescence artefact?] and MT1-MMP txn act 1.
For N=c1n(CCO)c2ccccc2n1CCOc1ccc(Cl)cc1Cl the results were ERa coact pot 99, DAT uptake mod 3*, ERb SRC1 inh 2, ERa coact inh -59 and MT1-MMP txn act 1.
For O=C1C2CC=C(Cl)CC2C(=O)N1CCN1CCOCC1 (stereo not drawn) the results were ERa coact pot 103, DAT uptake mod 0.12, ERb SRC1 inh 6, ERa coact inh -1 and MT1-MMP txn act 1.1.
